High-throughput results deposited in PubChem BioAssay by Broad Institute.
SIRT5 inh – inhibitors of human sirtuin-5 desuccinylase. Q9NXA8. AID 652115. hit rate 1.1% among 330,000. Purified SirT5, succinyl-peptide AMC, trypsin-coupled fluorescence. inhibition, % at 15 µM; in the data active = inhibition above about 15%
Target sequence (Q9NXA8 whole entry, looked up): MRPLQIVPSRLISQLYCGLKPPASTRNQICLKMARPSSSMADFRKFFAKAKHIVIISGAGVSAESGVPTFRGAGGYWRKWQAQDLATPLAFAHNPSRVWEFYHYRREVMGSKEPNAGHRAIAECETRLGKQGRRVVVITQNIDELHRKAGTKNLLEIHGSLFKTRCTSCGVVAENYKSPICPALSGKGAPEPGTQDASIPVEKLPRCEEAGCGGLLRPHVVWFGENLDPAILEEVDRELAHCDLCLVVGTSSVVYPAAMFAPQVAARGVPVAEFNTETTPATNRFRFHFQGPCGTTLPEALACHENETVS
PAX8 reporter – PAX8 transcriptional activity inhibition; RMG-I TPO-luciferase reporter, SteadyGlo, 24 h; inhibition, % at 12.6 µM; hit rate 1.2% among 360,000;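 active = mean replicate inhibition at least 60% with every replicate also reaching 60%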;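 note: luciferase light reporting Pax8 driven TPO promoter activity; plate controls were median of neutral control wells for no effect and mitoxantrone controls for full effect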
rRNA inh HTS – inhibitors of bacterial rRNA selective over humanized ribosomes | E. coli WT GFP vs humanized-ribosome RFP mutants, fluorescence, 24 h; active compounds read low; DMSO median 0, no signal -100 | GFP signal change (wild-type ribosome), % (no concentration beside the values) | hit rate 1.6% among 350,000 | AID 720706;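 active = significant combined selectivity score with lowered wild-type GFP, culture density cut under 30%, mutant RFP and density less affected; inactive = any of these conditions unmet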
EWS-Fli inh – blocks EWS/Fli oncoprotein-driven transcription | hit rate 0.67% among 350,000 | A673 NR0B1-luciferase reporter, viability-normalised | inhibition, % at 12.6 µM;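 active = mean inhibition of at least 50% after viability correction, with every replicate also passing that limit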;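 note: firefly luciferase signal divided by Alamar Blue viability fluorescence both relative to DMSO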
LGR2 inh – inhibitors of bursicon-induced Drosophila LGR2 receptor cAMP signaling; HEK293 LGR2, CRE-luciferase, bursicon-stimulated, 4 h; inhibition, % at 9.99 µM; hit rate 0.35% among 380,000; AID 720647;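 active = drop in luminescence signal, shown as inhibition above about 50% in the replicate tests, limit read from the data, passing the limit was not always enough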;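 note: agonist challenge used bursicon conditioned medium at about half maximal strength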
PGC1a acetyl inh – lowers PGC1a acetylation signal in U2OS cells. AlphaScreen anti-acetyl-lysine; with virally co-expressed GCN5 acetyltransferase. inhibition, % at 15.6 µM. hit rate 0.17% among 350,000;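 active = every replicate shows inhibition of at least 40%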;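 note: 0% = neutral control wells and 100% = positive control wells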
Numbers without * were called inactive; · = no result shown; ! = a repeat was not active. Shown are actives, neighbours in structure and some others; about 3.4% of the full set was active somewhere.

SMILES	SIRT5 inh	PAX8 reporter	rRNA inh HTS	EWS-Fli inh	LGR2 inh	PGC1a acetyl inh
Cc1ccc(CNC(=O)c2ccc(Br)o2)cc1	-0.5	·	-18.1*	-14.4	-22.8	-0.8
CN(C)S(=O)(=O)N(CC(=O)N1CCC(Cc2ccccc2)CC1)c1ccccc1	-6.7	16.3	-11.8	5.5	27.5	-10.6
CNCc1ccccc1OCC(=O)Nc1ccccc1	·	·	·	·	-44.4	1.2
COc1ccc(C(C)=O)cc1CSc1nnc(Nc2c(C)cccc2C)s1	20.6*	31.1	-19.0	-10.8	13.4	·
COc1ccc(CN(C(=O)Cn2nnc(-c3ccc(C)o3)n2)C(C(=O)NCC2CCCO2)c2ccco2)cc1 (stereo not drawn)	112.2*	2.7	20.6	4.9	-1.6	-10.8
O/N=C(/CCc1ccccc1)c1ccc2c(c1)OCCO2	10.1	-207.6	-25.0*	-107.7	-72.5	-5.6
NC(=O)c1ccc(C(F)(F)F)cn1	32.2*	-1.0	14.7	0.0	-5.7	1.4
CCOC(=O)[C@@H]1[C@@H]2C=C[C@]3(O2)[C@H](C(=O)NCc2ccccc2)N(CCCCCCO)C(=O)[C@@H]13	3.7	109.2*	·	31.8	·	10.7
CCc1cc[n+](C2=C([O-])c3ccccc3C(=O)/C2=N\S(=O)(=O)c2cccs2)cc1	-5.2	86.7*	-4.7	3.2	17.3	·
O=C(Cn1c(=O)oc2ccccc21)Nc1cccc(Cl)c1	28.1*	-2.2	-3.5	12.3	-8.8	-3.3
CC(C)Cn1c(N)c(C(=O)COC(=O)/C=C/c2cccs2)c(=O)n(C)c1=O	-0.8	28.4	-23.1*	7.1	13.0	9.6
Cc1ccccc1N1C(=O)C2ON(c3ccccc3)C(c3ccco3)C2C1=O (stereo not drawn)	23.1*	23.2	2.4	8.2	-6.0	·
COc1cccc(CNCc2ccc(OC)cc2OC)c1	-4.4	-30.5	2.3	5.7	19.0	3.1
Cc1oc(-c2ccc(Cl)cc2)nc1CN1CCCC(C(=O)N2CCOCC2)C1 (stereo not drawn)	21.5*	11.8	11.0	4.5	-3.9	3.9
C[C@H]1CN([C@@H](C)CO)C(=O)Cc2cc(NC(=O)C3CCCCC3)ccc2O[C@H]1CN(C)S(=O)(=O)c1ccccc1	0.6	·	-0.5	23.7	-9.2	2.1
O=C(CN1C(=O)NC2(CCCCC2)C1=O)Nc1cccc(S(=O)(=O)N2CCOCC2)c1	-1.4	4.3	4.5	-3.5	-17.2	-15.1
O=C(C[C@H]1CC[C@@H](NC(=O)C2CC2)[C@@H](CO)O1)NCC1CC1	-5.6	·	0.5	3.9	7.0	-2.1
Cn1nc(C(F)(F)F)c(-c2ccc(Br)cc2)c1NC(=O)c1ccco1	-0.5	-31.9	-32.3*	7.6	10.6	·
C[C@@H]1CCCCO[C@H](CN(C)C(=O)CCCN(C)C)[C@@H](C)CN([C@H](C)CO)C(=O)c2cc(NS(C)(=O)=O)ccc2O1	7.3	-13.5	9.4	-7.2	16.4	-6.4
COCC(=O)N1CC2(C1)CN(C(=O)NC1CCCC1)[C@H](CO)c1c2c2ccc(OC)cc2n1C	-1.7	-11.3	0.8	-1.9	5.5	-16.9
O=S(=O)(c1ccccc1)N1CC2(C1)[C@H](c1ccccc1)[C@H](CO)N2CC1CC1	5.9	·	-5.8	19.9	4.2	3.2
Cc1cccc(NCc2ccc(O)c3ncccc23)c1C	-4.0	98.9*	15.6	47.4	-8.3	26.2
O=C(O)c1ccc(-n2cccc2/C=C2/SC(=O)N(CC(=O)N3CCCC3)C2=O)cc1	18.8*	-0.9	5.5	-4.0	-2.6	·
CCc1cccc2c1Sc1ccccc1CC2N1CCNCC1 (stereo not drawn)	-7.6	13.9	-51.5*	14.7	·	·
C[C@@H]1CN([C@H](C)CO)S(=O)(=O)c2ccc(C#Cc3ccncc3)cc2O[C@@H]1CN(C)C(=O)C1CCOCC1	3.5	16.8	4.6	3.5	-1.7	9.2
SMILES	SIRT5 inh	PAX8 reporter	rRNA inh HTS	EWS-Fli inh	LGR2 inh	PGC1a acetyl inh
CC(C)C#Cc1ccc2c(c1)O[C@@H](CN(C)C(=O)c1cccnc1)[C@@H](C)CN([C@@H](C)CO)S2(=O)=O	-3.5	·	-0.3	-5.0	-4.0	-5.5
Cc1ccc(-c2cc(-c3ccccc3)no2)cc1	-0.2	-24.0	10.3	58.9*	57.1*	-6.6
CN(C)S(=O)(=O)c1cc(NC(=O)CN2CCCc3ccccc32)ccc1Cl	1.2	24.2	1.4	7.4	2.3	8.5
O=C(Nc1ccc2c(c1)OCO2)N1[C@@H]2CNC[C@H]1C2c1ccc(/C=C/c2ccccc2)cc1 (stereo partly drawn)	5.3	·	-59.8	·	-13.0	·
CN1C(=O)c2cc(NC(=O)c3cccs3)ccc2OC[C@H]2O[C@H](CC(=O)O)CC[C@H]21	3.2	-4.6	-0.4	8.2	-4.7	7.7
O=c1c2ccccc2c(C=NCCCN2CCOCC2)c(O)n1Cc1ccccc1	·	·	·	·	·	-11.5
C[C@@H]1CN(C)C(=O)c2cc(N)ccc2O[C@@H]1CN(C)C	·	·	-6.2	·	·	·
COCc1nc2ccccc2n1Cc1cccc(C)c1	·	-8.2	·	·	·	·
COc1ccc(CC(=O)Nc2ccc(C(C)=O)cc2)cc1	-2.1	-24.0	3.1	-25.9	-29.7	·
NC(=O)c1ccc(NC(=O)COC(=O)c2cc([N+](=O)[O-])ccc2N2CCOCC2)cc1	-0.3	6.2	1.7	5.4	15.9	·
O=C(CN1CCOCC1)N[C@H]1CC[C@H](CCNS(=O)(=O)c2ccccc2F)O[C@@H]1CO	-0.1	-6.1	1.6	1.5	15.8	-0.5
NC(=O)[C@@H]1[C@H]2C(=O)O[C@H](c3ccccc3)[C@H](c3ccccc3)N2[C@H](c2ccc(O)cc2)[C@@]12C(=O)Nc1ccc(C#CC3=CCCCC3)cc12	1.7	-8.1	·	-11.2	·	4.8
Cc1ccccc1N=C1N=C(N)c2ccccc21	-1.9	137.7*	-8.0	7.2	-9.9	-2.2
NC(=O)NCC#Cc1ccc2c(c1)[C@]1(C(=O)N2)[C@H](c2ccccc2OCCO)N2[C@H](c3ccccc3)[C@H](c3ccccc3)OC(=O)[C@H]2[C@@H]1C(=O)N1CCCCCCC1	9.3	22.7	·	0.9	·	9.0
CC(C)(C)C(=O)/C(=C/c1ccc(Cl)cc1)n1cncn1	-2.8	85.8*	4.0	49.3	42.4	-20.7
O=C(O)C1=C[C@H](c2coc3ccccc3c2=O)C[C@H](OCCCCO)O1	16.1*!	-2.9	18.2	-21.0	-19.2	14.2
C[C@@H]1CCCCO[C@H](CN(C)C(=O)Nc2ccccc2)[C@@H](C)CN([C@H](C)CO)C(=O)c2cc(NC(=O)Nc3ccc(C(F)(F)F)cc3)ccc2O1	1.4	12.3	0.8	-1.5	7.9	9.4
COCC(C)n1c(C)cc(C(=O)CSc2nnnn2-c2ccc(O)cc2)c1C (stereo not drawn)	·	-26.7	-28.5*	-30.1	-20.9	1.7
N#Cc1cccc(-c2csc(C(O)(c3ccccc3)C(F)(F)F)n2)c1 (stereo not drawn)	·	9.2	-55.0	57.7*	10.9	-3.7
CCCC#Cc1ccc([C@@H]2[C@@H](CO)N(C(=O)C3CCCCC3)[C@H]2C#N)cc1	2.4	23.3	-9.6	7.5	-2.4	-3.9
C#CC(=O)N(c1ccc(OC)c(OC)c1)C(C(=O)NC1CCCC1)c1cccs1 (stereo not drawn)	0.7	·	-27.5*	45.2	101.3*	102.7*
CC(=O)C1=C(C)N(Cc2ccccc2)C(=O)N[C@@H]1c1cccc(C(F)(F)F)c1	1.9	-0.5	-20.7*	-2.1	3.2	-3.2
O=C(C[C@H]1CC[C@H]2[C@@H](COC[C@@H](O)CN2C(=O)Nc2cc(Cl)cc(Cl)c2)O1)N1CCOCC1	·	1.2	-26.6*	-6.1	-1.1	0.1
